# Compound activity as filed in PubChem BioAssay.
# An excerpt weighted towards active compounds, which were near 7.3% of everything screened.
# VACV Venus inh: inhibitors of vaccinia virus (Venus reporter). 330,000 tested, 0.46% active. Vaccinia virus Venus reporter expression, fluorescence. Potency, µM (titrated, usually from 36.5 µM), inactives show at the highest dose activity change, negative = inhibition, hits mostly inhibitors. AID 720580; calls by dose curve; tested in A549 cells; further: potency means the concentration at half of the fitted maximal effect; nearly all actives have a fitted effect of over 30% in size
# FMDV inh: antivirals against foot and mouth disease virus; FMDV antiviral cell-based qHTS; Potency, µM (titrated, usually from 57.9 µM), inactives show at the highest dose activity change, negative = inhibition, usual class: inhibitors; 410,000 tested, 1.2% active; AID 1159524; calls by dose curve; tested in HEK293T cells; further: read-out not given here; potency means the concentration at half of the fitted maximal effect; nearly all actives have a fitted effect of over 45% in size
# HCV inhibitor: inhibitors of hepatitis C virus infection; Potency, µM (titrated, usually from 41.8 µM), for inactives: top-dose activity change, negative = inhibition, most hits filed as inhibitors; AID 651820; 340,000 tested, 3.4% active; Huh7.5.1 HCVcc-Cre infection, luciferase reporter, 44 h; active means well fitted inhibition curve with a large enough effect; inconclusive means small, poorly fitted or top-dose-only effect, or another doubt; inactive means no such curve, though single readings can be large or run the other way; further: potency means the concentration at half of the fitted maximal effect
#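 Infectious HCV cell culture screen: compound-treated cells (1,000/well, pre-plated 4 h) are infected with HCVcc-Cre at roughly 0.5 moi and grown 44 h. Infection is quantified by luciferase signal after 15 min substrate incubation at room temperature.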
# HCMV antiviral: blocks human cytomegalovirus replication. HFF cells, HCMV-luciferase reporter, 72 h; stronger effect = lower value. activity change, negative = inhibition, % at 57.5 µM. 410,000 tested, 4.5% active; in the data active means activity change below about -60%; inconclusive means no clear call, values can overlap the other calls; inactive means above about -39%
#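 Inhibition of viral replication was scored as loss of reporter luminescence in HFFs infected with HCMV-luciferase (MOI 1 PFU/cell) for 72 h; compounds tested at 2 doses, normalized to buffer and Salinomycin controls.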
# VACV mCherry inh: vaccinia inhibition (mCherry reporter) | Potency, µM (highest dose often 36.5 µM), without a hit: at the top dose activity change, negative = inhibition, most hits filed as inhibitors | 310,000 tested, 0.63% active | Vaccinia virus mCherry reporter infection, fluorescence | AID 720579; calls by dose curve; tested in A549 cells; further: potency means the concentration at half of the fitted maximal effect; nearly all actives have a fitted effect of over 35% in size
# An asterisk follows results filed as active; i = inactive; ? = inconclusive; · = no result shown; ! = a repeat was not active. On the % scale 0 is the no-effect control and ±100 the full control effect.
SMILES,VACV Venus inh,FMDV inh,HCV inhibitor,HCMV antiviral,VACV mCherry inh
Cc1ccc(CNC(=O)Cn2cc3c(n2)-c2c(oc(C(=O)N4CCOCC4)c2C)CC3)cc1,-16.9%,?,·,?,-21.3%
O=C(Nc1ccccc1)N1CCN(c2ccc(C(F)(F)F)cn2)CC1,·,?,?,-35.3,·
[O-][n+]1c(/C=C/c2ccccc2)ccc2ccccc21,·,-30.2%,10µM*,13.1,·
C=CCOc1ccc(/C=N\NC(N)=S)cc1,·,30.1%,-9.5%,1.2,·
CC(=O)NC1=C(Nc2ccc(N(C)C)cc2)C(=O)c2ccccc2C1=O,-7.7%,-12.2%,?,-87.9*,?
O=C(COc1ccccc1Cl)Nc1ccc(NC(=O)c2ccco2)cc1,-15.4%,-6.4%,-14.7%,-19.3,i
CC(=O)c1ccc(N2CCN(c3ccc(S(=O)(=O)NCCCN(C)C)cc3[N+](=O)[O-])CC2)cc1,·,-20.1%,11.2µM*,0.0,·
CCc1cccc2c(C(O)(c3c[nH]c4c(CC)cccc34)c3c[nH]c4c(CC)cccc34)c[nH]c12,7.2%,·,·,·,-11.0%
Cc1cc(C)c(C(=O)CSC2=NC(N)=C(C#N)C3(CCCCC3)C2C(N)=O)cc1C (stereo unspecified),-14.0%,?,·,-66.5*,-17.9%
O=C(C1CCCN(S(=O)(=O)c2cccc3nonc23)C1)N1CCN(c2cccc(Cl)c2)CC1 (stereo unspecified),-12.1%,-7.6%,7.94µM*,-64.9*!,-8.2%
CC(=O)/C(N=Nc1cc2c(c([N+](=O)[O-])c1C)C(C)(C)CC2(C)C)=C(\C)O,-14.4%,25.1µM*,?,11.1,-13.5%
FC(F)(F)c1cc(C(F)(F)F)c2ccc(N/N=C/c3ccccc3)nc2n1,-24.0%,-9.0%,2.9%,18.4,·
O=C(Nc1cccc([N+](=O)[O-])c1)c1ccc2ccccc2c1O,?,8.3%,?,-80.1*,10µM*
CC(C)Cn1c(N)c(C(=O)COC(=O)CC23CC4CC(CC(C4)C2)C3)c(=O)n(C)c1=O,?,12.6µM*,6.31µM*,-66.7*,·
COc1ccc(-c2ccc(=O)n(CC(=O)Nc3ccc(N(C)C)cc3)n2)cc1,-4.7%,16.4%,·,11.5,-6.6%
COC(=O)C[C@@H]1CC[C@@H](NC(=O)Nc2cc(F)ccc2F)[C@@H](CO)O1,-1.8%,-13.6%,·,-2.1,13.4%
COc1cccc(NC(=O)CN2C(=O)C(c3ccc(C)cc3)=NC23CCCCCC3)c1,-8.8%,?,?,?,-7.1%
Cc1ccc(S(=O)(=O)NCC(=O)N(CC(=O)NCc2ccco2)Cc2ccccc2)cc1,-14.0%,23.2%,-2.2%,-9.5,?
CCOc1ccc(NS(=O)(=O)c2cc(NC(=O)c3ccc(C)cc3)ccc2Cl)cc1,?,11.1%,7.94µM*,-37.6,?
Nc1cc(=O)[nH]c2c1CCC2,-15.6%,·,·,·,-3.5%
CCc1noc(C)c1C(=O)Oc1ccc(N(C)S(=O)(=O)c2ccccc2)cc1,-15.2%,17.8µM*,?,-10.0,-20.9%
CCCCc1ccc(S(=O)(=O)N[C@H]2CC[C@@]34CCCN3C(=O)CCC[C@H]4[C@H]2CCC)cc1,·,·,·,-9.7,·
CCN(Cc1ccccc1)C(=O)Nc1ccc2c(c1)N(C)C(=O)c1ccccc1S2,-7.3%,0.0%,·,-5.3,-5.1%
COc1ccccc1OCC(=O)Nc1cc(S(=O)(=O)N2CCOCC2)ccc1N1CCCCC1,-19.3%,-8.5%,12.6µM*,-18.1,?
O=C1C(=Cc2cccs2)Oc2ccccc21,8.5%,45.0%,-2.7%,-69.4*,-16.3%
SMILES,VACV Venus inh,FMDV inh,HCV inhibitor,HCMV antiviral,VACV mCherry inh
Cc1cccn2c(=O)c3cc(C#N)c(=NC(=O)c4ccccc4)n(Cc4ccco4)c3nc12,?,-29.2%,3.98µM*,1.1,-20.3%
COc1cc(SC)ccc1C(=O)Nc1cccc(S(=O)(=O)NC2=NCCCCC2)c1,-14.9%,?,-28.1%,-28.8,-2.0%
FC(F)(F)c1cc(CCN2CCNC[C@@H]2Cc2ccccc2)cc(C(F)(F)F)c1,11.2µM*,-20.9%,33.1%,-64.2*,12.6µM*
CN(/C(=N/S(=O)(=O)c1cccs1)c1ccccc1)c1ccccc1,-12.5%,13.1%,16.3%,43.6,i
COc1cc(/C=C2\SC(=O)N(CCN)C2=O)ccc1OS(=O)(=O)c1cc(C)ccc1C,-24.4%,?,12.6µM*,?,-28.0%
COc1ccc(S(=O)(=O)c2c(O)c3ccc(C(=O)Nc4cccc(F)c4)cc3[nH]c2=O)cc1,·,-9.1%,?,-22.4,·
CC(=O)N(c1ccccc1)C1CC(C)N(C(=O)c2ccccc2)c2ccccc21 (stereo unspecified),-22.3%,?,-28.7%,-37.6,i
COc1cc(SC)ccc1C(=O)Nc1ccc(Br)cn1,·,-93.2%,?,-83.2*,·
Cc1nc2ccccc2cc1OCc1ccc(Cl)cc1,·,?,7.08µM*,-75.4*,·
COc1ccc(-c2cc(C(=O)N(C)CC(=O)Nc3ccccc3Br)c3ccccc3n2)cc1OC,-1.5%,-18.5%,20µM*,12.8,i
Cc1ccc(C)c(CN2C(=O)c3ccccc3S(=O)(=O)c3ccc(C(=O)N4CCCCC4)cc32)c1,-4.3%,6.7%,·,-0.3,-7.2%
CC(=O)c1ccc(N2CCN(C(=O)Nc3ccc(Cl)cc3)CC2)cc1,-20.6%,0.0%,?,?,-26.8%
CCN(CC)c1ccc(-c2nc(-c3ccco3)no2)cc1[N+](=O)[O-],-14.7%,-27.2%,·,-21.0,-10.0%
CN(CCC#N)C(=O)COC(=O)c1ccccc1C(=O)c1ccc(Cl)c([N+](=O)[O-])c1,-19.0%,?,2.82µM*,-97.4*,-23.7%
CCN1CCN(CCNC(=O)CCc2c(C)c3c(C)nn(-c4ccccc4)c3n(C)c2=O)CC1,?,-12.2%,15.8µM*,·,-3.4%
COc1ccccc1NS(=O)(=O)c1cccc(NC(=O)Nc2cccc(Cl)c2)c1,?,?,?,-94.7*,?
COc1ccc2[nH]c(=O)c(CN(CCN3CCCC3)C(=O)Nc3ccccc3Cl)cc2c1,-14.3%,-15.0%,-24.1%,-88.5*,·
CCN1C(=O)CC(CC(=O)N2CCCCC2c2nccs2)(c2ccccc2C)C1=O (stereo unspecified),2.5%,-11.3%,·,·,-9.1%
COc1cccc(NC(=O)N2CCc3nc(Nc4ccc(C(C)C)cc4)ncc3C2)c1,?,-13.7%,·,-68.6*,-2.2%
O=C(c1ccc(CS(=O)Cc2ccccc2Cl)o1)N1CCN(c2cccc(Cl)c2)CC1 (stereo unspecified),-23.6%,-25.3%,?,-23.3,-12.2%
COc1ccc(OC)c2sc(N3CCN(C(=O)C(C)(C)C)CC3)nc12,-2.5%,12.2%,·,39.9,-14.0%
CCc1cccc(NC(=O)CSC2=Nc3ccccc3N=C(c3ccc(F)cc3)C2)c1,-13.9%,-22.7%,·,-34.6,-11.1%
CCCc1ccc(Oc2cn[nH]c2-c2ccc(O)cc2O)cc1,·,0.0%,?,-67.8*,·
